For 59 compounds, inhibition results are on record in PubChem BioAssay AID1626 (SRMLSC, 2009).

Out of some 220,000 compounds screened, about 2,000 (0.91%) were called active. Not shown: some 2% with an inconclusive outcome. No stated cut-off is given here; in the data, inconclusive means inhibition above about 80% without an active follow-up result; inactive means below that; test concentration not stated here. Only a sample is shown. Results with a measured potency or affinity are listed apart.

The nature of this experiment: M. tuberculosis H37Rv growth inhibitors, H37Rv strain (AID 1626).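 Further: bacteria incubated seven days before Alamar blue readout; 0% = bacteria only wells and 100% = bacteria with antibiotic wells.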 As to conditions: active compounds read high, concentration not given here.
What is called inhibition is the drop in the measured response relative to a control, in per cent. With `COC(=O)c1c(NC(=O)CC2SC(N)=NC2=O)sc2c1CCC(C)C2` (centres undefined), the inhibition was 10.2% (inactive).

Turning to `COC(=O)c1c(NC(=O)CC2SC(N)=NC2=O)sc2c1CCCC2` (centres undefined), the inhibition was 0.3% (inactive).

For the compound `Nc1nc(CN2CCN(c3ccccc3F)CC2)nc(Nc2ccc3c(c2)OCCO3)n1`, the inhibition is 12.1% (inactive).

As for `CCCOc1ccc(-c2nnn(CC(=O)OCC)n2)cc1`, the inhibition was 79.1% (inactive).

Take `CC(C)COc1ccc(-c2nnn(CC(=O)N3CCCC3)n2)cc1`: the inhibition was 2.29% (inactive).

Regarding `COCCNC(=O)C(c1ccc(C)o1)N(C(=O)Cn1nnc2ccccc21)c1ccccc1` (centres undefined), the inhibition was 4.15% (inactive).

For the compound `COc1ccc(N2CCN(C(=O)c3ccc4c(c3)[nH]c(=S)n3c5ccccc5nc43)CC2)cc1`, the inhibition is -4.09% (inactive).

For `O=C(c1ccc2c(c1)[nH]c(=S)n1c3ccccc3nc21)N1CCN(c2ncccn2)CC1`, the inhibition is -5.02% (inactive).

For `Cc1csc2nc(CNS(=O)(=O)c3ccc4c(c3)CCCC4)cn12`, the inhibition is -3.26% (inactive).

Turning to `Cc1cnc(C(=O)Nc2ccc(C(C)C)cc2)cn1`, the inhibition is 13.7% (inactive).

For `CC(C)(C)c1ccc(Oc2ccc(NC(=O)C3CC=CCC3C(=O)O)cc2)cc1` (centres undefined), the inhibition is 3.77% (inactive).

Regarding `Cc1cnc(C(=O)Nc2ccc(F)cc2)cn1`, the inhibition is -5.16% (inactive).

In the case of `CCc1ccc(NC(=O)C2CC=CCC2C(=O)O)cc1` (centres undefined), the inhibition was -2.56% (inactive).

Take `O=S(=O)(NC1CCCCCCC1)c1cccs1`: the inhibition is 2.84% (inactive).

In the case of `CC/C=C\[C@H](O)[C@H](O)C1=C(C)C(=O)[C@]2(O1)C(=O)N[C@@](OC)(C(=O)c1ccccc1)C2O` (some centres undefined), the inhibition is -6.03% (inactive).

For `CCOC(=O)C(/C(C)=N/NC(=O)C1CC1c1ccccc1)C(C)C` (centres undefined), the inhibition was 2.71% (inactive).

For `CCCCc1nc2sc3c(SCC(=O)NCc4ccco4)ncnc3c2c2c1CCC2`, the inhibition was -4.26% (inactive).

As to `CCCCc1nc2sc3c(=O)n(N)cnc3c2c2c1CCC2`, the inhibition was -0.89% (inactive).

Regarding `COCCCNC(=O)c1c(NC(=O)C2COc3ccccc3O2)sc2c1CCCC2` (centres undefined), the inhibition is -1.45% (inactive).

On to `COc1ccc(OC)c(S(=O)(=O)N2Cc3ccccc3CC2C(=O)O)c1` (centres undefined), for which the inhibition was -11.6% (inactive).

Take `CC(=O)Nc1ccc(NC(=O)CCCCCN2C(=O)c3ccccc3C2=O)cc1`: the inhibition is 1.79% (inactive).

Turning to `CCN1/C(=C2\SC(=S)N(Cc3ccccc3)C2=O)Sc2ccccc21`, the inhibition was 5.93% (inactive).

For the compound `CCN1/C(=C\C=C2\C(=O)N(C)C(=S)N2C)Sc2ccccc21`, the inhibition is 16% (inactive).

As to `CC(=O)Nc1ccc2c(c1)nc1n2CCN(C(C)c2ccccc2)C1` (centres undefined), the inhibition is 5.76% (inactive).

For `O=C(c1ccc(F)cc1)N1CCCCC(S(=O)(=O)c2ccccc2)C1=O` (centres undefined), the inhibition was 6.14% (inactive).

Turning to `N#CCSc1nc2ccccc2c(=O)n1CCCC(=O)NCC1CCCO1` (centres undefined), the inhibition was -1.98% (inactive).

On to `Cc1ccc(C(=O)OCC(=O)c2ccc[nH]2)s1`, for which the inhibition was 7.67% (inactive).

In the case of `O=C(COC(=O)c1ccc[nH]c1=O)c1ccc(Cl)s1`, the inhibition was -0.06% (inactive).

In the case of `O=C1NC(O)(c2ccccc2)Oc2ccccc21` (centres undefined), the inhibition was -6.9% (inactive).

As to `Cc1[nH][nH]c(=O)c1C(c1ccc(-c2ccc(F)cc2)o1)c1c(C)[nH][nH]c1=O`, the inhibition is 4.51% (inactive).

Consider `Cc1[nH][nH]c(=O)c1C(c1ccc(-c2ccc(Cl)c(Cl)c2)o1)c1c(C)[nH][nH]c1=O`, for which the inhibition was 60.8% (inactive).

In the case of `O=C(CN1CCC(N2CCCCC2)CC1)N1CCOCC1`, the inhibition was 5.06% (inactive).

Consider `CCOC(=O)N1CCN(C(c2ccc(C(C)C)cc2)c2sc3nc(C)nn3c2O)CC1` (centres undefined), for which the inhibition is 0.52% (inactive).

For the compound `COc1ccc(Cl)cc1S(=O)(=O)NCc1cccnc1`, the inhibition was -12% (inactive).

Turning to `O=S(=O)(Nc1ccc(-c2nnc(SCc3ccc(Cl)cc3)o2)cc1)c1ccccc1`, the inhibition is 5.83% (inactive).

On to `O=c1cc(CSc2nnc(COc3ccccc3)n2-c2ccccc2)c2ccccc2[nH]1`, for which the inhibition is 3.7% (inactive).

Consider `Cc1cccc(OCc2nnc(SCc3cc(=O)[nH]c4ccccc34)n2-c2ccccc2)c1`, for which the inhibition was 4.6% (inactive).

On to `COCCNC(=O)c1cc(-c2ccc(OC)c(OC)c2)on1`, for which the inhibition was 6.55% (inactive).

In the case of `COc1ccc(-c2cc(C(=O)Nc3cc(OC)c(OC)c(OC)c3)no2)cc1OC`, the inhibition is -1.57% (inactive).

Take `CCOC(=O)c1ccc(NC(=O)CSc2nc3c(c(=O)n2CC)SC(C)C3)cc1` (centres undefined): the inhibition was 7.17% (inactive).

For `CCCSc1cc(NCCOC(C)=O)c([N+](=O)[O-])c2nonc12`, the inhibition was 2.64% (inactive).

Take `CCCSc1cc(NCCOC(=O)CCC)c([N+](=O)[O-])c2nonc12`: the inhibition was 56.8% (inactive).

Turning to `CC(=O)OCCNc1cc(SC(C)C)c2nonc2c1[N+](=O)[O-]`, the inhibition is 1.55% (inactive).

On to `CC(C)CCSc1cc(NCCO)c([N+](=O)[O-])c2nonc12`, for which the inhibition is -2.23% (inactive).

Take `COC(=O)c1cc2ccsc2n1CC(=O)Nc1cc(C)cc(C)c1`: the inhibition is -0.8% (inactive).

`CC(C)Nc1cc(C(C)(C)C)nc2c(-c3ccccc3)cnn12`: the inhibition is -1.54% (inactive).

For the compound `Cc1cc(NCCOCCO)n2ncc(-c3ccc(Cl)cc3)c2n1`, the inhibition is 8.65% (inactive).

With `Cc1cc(NCCCN2CCOCC2)n2ncc(-c3ccc(Cl)cc3)c2n1`, the inhibition is 4.89% (inactive).

Regarding `CC(C)(C)c1cc(C(F)(F)F)n2ncc(-c3ccccc3)c2n1`, the inhibition was 3.89% (inactive).

For `CCCc1cc(=O)oc2c(C)c(OCC(=O)c3ccc(N4CCCC4)cc3)ccc12`, the inhibition is 15.8% (inactive).

In the case of `COCCNC(=O)c1onc(CSc2ccc(C(C)C)cc2)c1C(=O)O`, the inhibition is -18.6% (inactive).

In the case of `O=C1C2C3CCC(C3)C2C(=O)N1c1ccc(OS(=O)(=O)c2ccccc2)cc1` (centres undefined), the inhibition is -1.92% (inactive).

As to `CCOC(=O)c1nn(-c2ccc(Cl)cc2)c2nc(CC)c(C#N)c(=O)n12`, the inhibition was 1.58% (inactive).

With `COCC(=O)OC/C(O)=C(\C#N)c1nc2ccccc2[nH]1`, the inhibition was 43.4% (inactive).

As to `Cc1cccc(C)c1OCC(=O)OC/C(O)=C(\C#N)c1nc2ccccc2[nH]1`, the inhibition was 3.83% (inactive).

Regarding `Cc1cc(Br)ccc1SCC(=O)OC/C(O)=C(\C#N)c1nc2ccccc2[nH]1`, the inhibition was 77.9% (inactive).

On to `Cc1cc(C)cc(OCC(=O)OC/C(O)=C(\C#N)c2nc3ccccc3[nH]2)c1`, for which the inhibition is 13% (inactive).

As for `CC(C)C(=O)OC/C(O)=C(\C#N)c1nc2ccccc2[nH]1`, the inhibition is -0.61% (inactive).

Regarding `N#C/C(=C(/O)COC(=O)CSc1ccc(Cl)cc1)c1nc2ccccc2[nH]1`, the inhibition was 76.2% (inactive).
